About 83,000 compounds went through this panel and 20% of them were active in at least one assay; those are over-represented in the sample as a whole.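 Values shown are percent growth following 48 h exposure of cells in 96-well plates to a single concentration of compound; below 10 was considered active.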 Unmarked numbers belong to inactive results. The source made the active and inactive calls.
Tests used:
Assay in all cases: NCI-60 one-dose screen, 48 h (100 = growth as untreated, 0 = no growth, -100 = all killed)
Conditions in all cases: 10 µM unless noted
SK-MEL-2 melanoma = tested on: SK-MEL-2 melanoma
EKVX NSCLC = tested on: EKVX NSCLC
SN12C renal = tested on: SN12C renal
UO-31 renal = tested on: UO-31 renal
TK-10 renal = tested on: TK-10 renal
ACHN renal = tested on: ACHN renal
CAKI-1 renal = tested on: CAKI-1 renal
A498 renal = tested on: A498 renal
CCRF-CEM leukemia = tested on: CCRF-CEM leukemia
MOLT-4 leukemia = tested on: MOLT-4 leukemia

SMILES | growth (SK-MEL-2 melanoma) | growth (EKVX NSCLC) | growth (SN12C renal) | growth (UO-31 renal) | growth (TK-10 renal) | growth (ACHN renal) | growth (CAKI-1 renal) | growth (A498 renal) | growth (CCRF-CEM leukemia) | growth (MOLT-4 leukemia)
O=C1NC(=O)c2c1c1c3ccccc3ccc1c1[nH]c3ccc(Br)cc3c21 | 35.4% | 18% | 9.28% (active) | 2.24% (active) | 36.8% | 1.55% (active) | 15.8% | -10.7% (active) | 10.8% | 9.35% (active)
Cc1ccc(C2=Nc3c(N)ncnc3NC(c3ccc4c(c3)OCO4)C2)cc1 (stereo not given) | 61.8% | 83.2% | 96.8% | 60.9% | 84.5% | 74.3% | 56.6% | 55.4% | -39.4% (active) | 49.3%
CS(=O)(=O)c1cccc(-c2c(-c3cccc(OS(N)(=O)=O)c3)nc3sccn23)c1 | 117% | 95.3% | 102% | 75.5% | 108% | 99.2% | 81.2% | 100% | 107% | 105%
O=S(=O)(Nc1cc(Br)c(O)c2ccccc12)c1ccc(F)cc1 | 87.8% | 109% | 49.3% | 48.5% | 123% | 71.2% | 80.5% | 89.9% | 11% | -40.3% (active)
Cc1ccc(-c2nc(/C=C3/C(=O)Nc4ccccc43)c3ccccn23)cc1 | 39.3% | 80.1% | 82.6% | 54.3% | 88.9% | 16.6% | 48.8% | 104% | 84.3% | 72.2%
CCCCC(=O)c1ccco1 | 98.6% | 98.7% | 87.9% | 79.1% | 96% | 96.7% | 90.2% | 74.6% | 92.3% | 102%
Cc1cnc(C(=O)NNc2nc3sc4c(c3c(=O)n2C)C(C)CCC4)cn1 (stereo not given) | -6.07% (active) | 6.08% (active) | 9.01% (active) | -0.356% (active) | 27.2% | 9.47% (active) | 2.74% (active) | 21.1% | 2.41% (active) | 3.79% (active)
CCOC(=O)c1[nH]c(=O)c2c(C)nc(-c3ccccc3)cc2c1O | 84.8% | 98.8% | 88.8% | 90% | 178% | 110% | 109% | 72.6% | 91.8% | 98.1%
COc1ccc(/C=C2\COc3ccc(O)cc3C2=O)c(OC)c1OC | 102% | 93.9% | 66.3% | 71.5% | 109% | 80.1% | 68.2% | 113% | 8.08% (active) | 73.2%
C=C(C)[C@@H]1CC[C@]2(C(=O)NCC#CCN3CCN(C)CC3)CC[C@]3(C)[C@H](CC[C@@H]4[C@@](C)(CCC#N)[C@H](C(=C)C)CC[C@]43C)[C@@H]12 | 91.8% | 52.1% | 69.2% | 51.6% | 80.4% | 70.8% | 57.7% | 57.5% | 51.3% | 10.9%
CC[C@@H](C(=O)[C@@H](C)[C@@H](O)[C@H](C)[C@@H]1O[C@@H]([C@@H](CC)C(=O)NCCc2ccc(F)cc2)CC[C@@H]1C)C1O[C@]2(C=CC(=O)[C@]3(CC[C@@](C)([C@H]4CC[C@](O)(CC)[C@H](C)O4)O3)O2)[C@H](C)C[C@@H]1C (stereo not given in full) | 53% | 29.6% | 37.7% | 19.2% | 16.6% | 9.48% (active) | 14.2% | 34.6% | 40.1% | 19.2%
O=C1N(Cc2ccccc2Cl)c2ccccc2C12NN=C(c1cccc(Cl)c1)S2 (stereo not given) | -23.1% (active) | -31% (active) | -19.8% (active) | -58.3% (active) | -3.68% (active) | -47.1% (active) | -30.7% (active) | -85.9% (active) | 1.03% (active) | -18% (active)
O=C1CC(N2C(=O)/C(=C/C(Cl)=C\c3ccc([N+](=O)[O-])cc3)SC2=S)C(=O)N1c1ccc(Cl)cc1 (stereo not given) | 68.3% | 32.3% | 4.02% (active) | -42.8% (active) | 38% | 1.2% (active) | 23.5% | 55% | 11.4% | 11.7%
OCCNCCCOc1ccc2ncnc(Nc3ccc(Oc4cccc(C(F)(F)F)c4)c(Cl)c3)c2c1 | 73.5% | 27% | 58.1% | 26% | 49% | -45.4% (active) | 9.01% (active) | 58.8% | 6.8% (active) | 1.07% (active)
Cc1ccc(Sc2oc(-c3ccc(C)cc3)nc2[P+](c2ccccc2)(c2ccccc2)c2ccccc2)cc1 | -36% (active) | 6.65% (active) | 3.64% (active) | -22.3% (active) | 22.7% | -6.75% (active) | -23.2% (active) | -40.5% (active) | -2.03% (active) | -25.9% (active)
COc1cc(CNS(=O)(=O)c2ccc(C)cc2)ccc1OCc1cn(-c2ccc(F)cc2)nn1 | 104% | 80.3% | 92.2% | 63.9% | 116% | 93.2% | 89.6% | 54.1% | 79.9% | 78.2%
COC(C(=O)[C@@H](O)[C@@H](C)O)[C@@H]1Cc2cc3cc(O[C@H]4C[C@@H](O[C@H]5C[C@@H](O)[C@H](O)C(C)O5)[C@H](O)C(C)O4)c(C)c(O)c3c(O)c2C(=O)[C@H]1O[C@H]1C[C@@H](O[C@H]2C[C@@H](O[C@H]3C[C@@H](O)[C@H](OC)C(C)O3)[C@@H](O)C(C)O2)[C@H](O)C(C)O1 (stereo not given in full) | -43.7% (active) | 12.3% | 15.9% | -8.18% (active) | -2% (active) | 4.45% (active) | 13.7% | -47.5% (active) | 9.56% (active) | -6.79% (active)
COc1ccc(OC)c(-c2c(C#N)c(-c3cccs3)nc3c2c(-c2ccccc2)nn3-c2ccccc2)c1 | 107% | 99.7% | 99.3% | 97.1% | 108% | 102% | 91.9% | 103% | 99.7% | 99.4%
C/C(=C(/c1ccc(Cl)cc1)c1ccc(OCCN2CCCC2)cc1)c1ccc(Cl)cc1 | 93.9% | 90.7% | 85.5% | 65.7% | 94.6% | 104% | 88.5% | 97.9% | 61.7% | 62.9%
COc1cc(OC)cc(C2=C3CC[C@@H]4[C@H](CC[C@]5(C)C(=O)CC[C@@H]45)C3=CC3C(O)c4cccnc4N4C(=O)COC234)c1 (stereo not given in full) | 108% | 101% | 101% | 86.2% | 96.5% | 102% | 86.6% | 91.6% | 104% | 96.2%
C=C(C)[C@@H]1CC[C@]2(C(=O)OC)CC[C@]3(C)[C@H](CC[C@@H]4[C@@]5(C)C/C(=C/NC(N)=S)C(=O)C(C)(C)[C@@H]5CC[C@]43C)[C@@H]12 | 103% | 91.3% | 58.9% | 73.4% | 111% | 77.6% | 66.4% | 114% | 84.7% | 70.3%
Cc1ccc(C(C(N)=O)C(C(N)=O)c2ccccc2)cc1 (stereo not given) | 105% | 113% | 112% | 108% | 101% | 115% | 101% | 116% | 93.4% | 100%
O=C(NCc1ccccc1)Nc1ccccc1CNc1nc(Nc2ccc(OCCN3CCCC3)cc2)ncc1Cl | 108% | 99.2% | 101% | 71.7% | 110% | 92.3% | 106% | 77.2% | 20% | 74.1%
CCCC(=O)NC(c1ccc2c(c1)OCO2)c1ccc2cccnc2c1O (stereo not given) | 46% | 19.1% | 23.9% | -23.2% (active) | 25.8% | 5.12% (active) | 6.21% (active) | 12.9% | 4.72% (active) | 2.22% (active)
Nc1c(C(=O)Nc2ccccc2Cl)sc2nc3c(cc12)C(O)CCC3 (stereo not given) | 36.5% | 40.7% | 59.7% | 56.9% | 45.8% | 57.1% | 49.6% | 18% | 17.7% | 38.9%
O=[N+]([O-])c1ccc(S(=O)(=O)N2CCN(C3=NS(=O)(=O)c4ccccc4N3c3ccccc3)CC2)cc1 | 61.6% | 102% | 114% | 76.8% | 118% | 99.3% | 84.6% | 105% | 125% | 94.9%

— PubChem BioAssay (NCI)
